Data on 133 sequences can be found in PubChem BioAssay AID1159506 (National Center for Advancing Translational Sciences (NCATS), 2015).

Whole data set: some 59,000 sequences, median the read-out near -0.00055, cut for the lowest 2% near -2. Many of the other results were omitted from the sample, so the lowest values are more common in it than they were.

The test in a line: Identification of proteins required for the processing of the EWS-FLI1 nascent transcript.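 Also: robust z of luciferase light less the median z of siRNAs with the same seed.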 Particulars: TC32 Ewing sarcoma NR0B1-luc vs CMV-luc (EWS-FLI1 target promoter against control promoter), 48 h; screened at 20 nM (by protocol). In a few lines: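 TC32 Ewing sarcoma cells carrying NR0B1-promoter or CMV-promoter luciferase reporters were reverse-transfected with single siRNAs at 20 nM, three per gene genome-wide. Luminescence was read after 48 h and normalized to non-targeting controls.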
GAUGCUACGAUACCAGCCA against LYPLA2P2 had a seed-corrected z-score of 1.26. Under AUUCUUACAAUCUAAAGGC against SUPT7L stands 0.435; under AUUCUCACCAGACAUCCUG against KRT74, 1.12; under UACGGUUCUUCCUGGUUGG against C1QA, 1.29.

UCUACUAUCGGCUUAUAGC against 11-Sep registered a seed-corrected z-score of -0.114. Next, AAUGAGUAAAAAGUGAAUU against HTN1: -0.556; UCUGCUGCUCGUCAAGUUC against MAP2K2: 1.77; UGGUCUUAAAAUUAGAGUG against CALR3: -2.01. Regarding AUUCUGAUCUAGGCGAUGG against C5orf15, the seed-corrected z-score is -2.22. Turning to UCAAUGCAAAGGAACACUC against ARFGAP3, the seed-corrected z-score amounted to -0.0755. As to UUGACUGUCACUGAGGUAG against SDK2, the seed-corrected z-score came to -0.0428. Under UUCGGUCUGCUAAUGCUGG against CNOT2 stands 1.7; under UGAUCGAAAUGAUUUACAC against CD180, -0.034. Regarding UGAUCGUACAGGUGCAUCG against IL1B, the seed-corrected z-score was -0.147. The sequence AUCCUUAAUGUAACUAUUG against C12orf60 showed a seed-corrected z-score of 0.108. Next, AGAAGGAACAUGCGUGCAG against TTC34: 1.38; UCGAUCUUCAGGUCGUUGC against ATXN1: -0.921; AGACUGAGCAGUAGGACUC against SLC35E4: -2.41. In turn, UCCAUGACGAAGCUGUUCU against SUV39H1 returned a seed-corrected z-score of 0.0817. Take UGACCAUCCAGAAGUAGUU against SPHK1: the seed-corrected z-score was -0.911. Under UAGACAUACAUUGAACUCC against SPINK6 stands 1.21. Next, UGUUUAGUAGCAGAUCUCC against PSMD6: -2.83; UAUUUAUCUAGGCACUUCU against CENPT: 0.523; UGUAUUUCCACGCGUGAGG against ZDHHC11: -0.523. UACAGUUCCUCAAUGUUCA against IL1F10 gave a seed-corrected z-score of 1.27. Under UAGGUCAGAAGCAACCUGC against C10orf111 stands 2.42; under UCAUAGUCCAUUCAGAGUU against CEACAM19, 0.0695; under UUCUUGAUCAUCAUUCACC against SLC7A6OS, 0.569. Next, UCUGUAACCUUGGUAAGGC against C10orf2: 0.0621; AACUGGUUAUGGUAGUUGC against RMI2: -2.9. The sequence AUAGUGUCGAUAAAAACCU against CHRNA1 had a seed-corrected z-score of 0.527.

With UACGUUAGUUUUGACACGC against RALY, the seed-corrected z-score stood at -0.653.

In the case of ACCAGUAUAACCCAGAGUC against FCGR1A, the seed-corrected z-score was determined as 0.036.

With AUUGUGGUAGUAGUGUUGG against NUP62CL, the seed-corrected z-score was -2.29. UUUUCGAGGACAUUGACUG against FMN1 had a seed-corrected z-score of 0.159. Next, UCUCUGAUGAGCAUUAAGG against ZNF26: -0.977; UUCAUGUCCAGGAUAUCCC against OBFC1: -0.538.

On to AAGCUUGUAAGUAUAGACG against SF3B3, for which the seed-corrected z-score was -2.14. Regarding AUCCGAACCAGGUAGACAC against PRTG, the seed-corrected z-score came to 0.374. Next, UUCCCGUUCAUUUUGCAAC against ASZ1: -0.283; UUGUCUAGAAAAGUCCUGG against UMODL1: -2.58; AUCGUAGUCAGUGUAUCUG against PPARGC1B: -0.163. Next, UGUCUAAUAAGGCCUGAGC against ZFP3: -0.177; UAUGUGACGAGGGUCAUGC against THBS1: -2.07; AAACCCUUCACAGUCUUGG against LOC388955: 0.158. The sequence AAAGUAGGACGAGAUGCCG against DDX51 gave a seed-corrected z-score of 1.06. UUUGAGGAAAGGAACUGCC against FAM228A gave a seed-corrected z-score of 0.28. Next, UUCCAUGUAAAACAAUUUC against PDE4D: 0.777. Under GUUGUAUUCGUCGUCGUCC against NKX6-2 stands 0.127; under UUACGAAUGACAUCCUUUG against CKAP5, -2.84.

AUGGUUGCGGUAGAAGACG against PHYHIP showed a seed-corrected z-score of 0.484.

For the sequence UAGUCAACGUUGGACACGG against PRR22, the seed-corrected z-score was determined as 0.319.

In turn, AGAAGCAUCAUGGAGGUAG against COX14 had a seed-corrected z-score of -1.26. Under UUAGUGAUCUGAUAGUGGG against POGLUT1 stands 0.238; under UAGGUUGUGAAUGUGGUCG against FBXL8, -3.1.

The sequence UUUAUGGGCUCUUUUGACG against ENPP5 registered a seed-corrected z-score of -0.349.

Turning to UAUUCUGAGAUGCGAAGGC against SLC26A11, the seed-corrected z-score is 0.879.

Take UGACCUCCAACACUAGUGC against VPS8: the seed-corrected z-score was 0.213. Turning to AAUCUCACAACAGUUAUGG against MTMR8, the seed-corrected z-score came out at 0.0648. UUCAGUUGUGAUAAGUUGC against TLR6 displayed a seed-corrected z-score of -0.0452. On to UCAAUUACACCCUCAUUUG against SRSF6, for which the seed-corrected z-score was -2.18.

Sequence UUUGGAGCUUGGGAAUUGC against ARHGAP27 showed a seed-corrected z-score of -0.993. Under UUGUUAAUCUGGUCAAUUG against GRM8 stands 0.169; under GAAUUUCAGCCGUAGCACG against TMUB1, -2.19. Next, AAACUGGUAAUAUGAAUUC against IQSEC2: 1.31; UCACUGAUUCUAGAUGAUG against SPIN3: -0.422. Next, UGAGUGUAGAGCAGCCACU against NEU2: -2.8; UCCGGAAUGUCGAUGCCCU against DUX5: -0.471; UUUAAUGUAACUCCCACUU against DLGAP2: 0.4.

As to UAUGUUAUCAGUCCAUCUG against MND1, the seed-corrected z-score stood at 0.573. Under ACAAUGGAAAGCACCUUCC against RINL stands 0.198; under UCAAGGAUAAGAGAGAUUG against RORC, 0.034; under UUGUUGUCAAUGUUAAUCG against SNX29P1, -0.677. The sequence UGACGUACCAGCACUGCGU against ADM2 came in with a seed-corrected z-score of -13.6. Next, AAAGGAAAAACCUAUUUUC against LOC728254: 0.573; AUCGCAAUAAUUUCAUCUG against NOL8: -0.121; UUGGGUACCUCAGUCCACA against SNRPD2: -2.98.

Consider UCCUGGAUUGGGAAGGUGC against C9orf172, for which the seed-corrected z-score was -0.383. Next, UUUGCUAGAAGCCUUCUUG against DOK6: -0.847. Next, AACCGAGUCAGAAUGGUGC against SDC1: 0.384; UACAUAGAAGGUGUUGGGC against CD81: 0.0377.

Consider UUCUUCAACCUUGAGGCGG against SNAPC5, for which the seed-corrected z-score was 0.755. UUUGGGUAGAGGCCGAAUG against DNAJC13: the seed-corrected z-score was -2.18.

UAGGUGACGAUCUCCAUCA against HCK: the seed-corrected z-score is -1.81. The sequence UCCCUUCACAAAGAAAGAG against TLDC2 gave a seed-corrected z-score of 0.201. For the sequence UCCAGUAAAAGGCUGAGCG against LGI1, the seed-corrected z-score is -3.39. Under UAAGUAGACGUGCAGAUCA against MFSD6L stands 0.136. Under UCUGGUUCUUGUUCAAGUG against PCDH17 stands -1.28; under UUAACAACUUUAGUCCUGC against EFHC1, 0.0527. Under UCAUCUAAAAUCUCGGUAG against POLE stands -2.51.

On to UAGGCAUCCGUAUCCCUGC against FAM131B, for which the seed-corrected z-score was 0.847. On to AAAUCAUAAACCAUCUUUG against OR2L2, for which the seed-corrected z-score is 1.05.

UACGUAGAUUUGGAAUUCC against ACO1 had a seed-corrected z-score of 0.682. Next, UAGUGGAAGACGGAAAAGU against SFN: -0.0924; UCAGGAUGAUGUGUGGGAU against KRTAP5-11: -1.11; UUCAUCAUCGAGGUCAUCC against DPF2: -3.12.

In turn, ACAGCUACCACAAAUGCAG against NDUFB3 displayed a seed-corrected z-score of 1.34. With UGCCGAGAAGUUUGGCUCC against TPBGL, the seed-corrected z-score stood at -0.407. Next, UAUCGUAAAAUCACAUGAG against AMFR: 0.503.

With UCGGAGAUCAGGCUAGUGG against TMEM82, the seed-corrected z-score was -2.03. Next, UCCCGUAAAACAGAGACAC against OR2C3: -0.66; AACGAUUUUAUCCAAAAUG against FBXO25: 0.881; UUGUAGACGAGCUGGAUGC against ADAMTSL5: -0.759. Next, AAAGUUGGAAUACCGAGGU against C15orf61: 0.00537; UGAUUAGUCACCAAAGUCC against ATF7IP: -1.24; UGAGCAAGGUCUCCAAUCC against SH3RF3: -0.33.

UUAGCUGCAUGAUACCAGG against FAM151B returned a seed-corrected z-score of -2.3.

Sequence AAAGCAGUUGGAACCGUUG against KRTAP24-1 yielded a seed-corrected z-score of 0.448.

With UUCAGCAUUUGAUUCAAUC against HTRA4, the seed-corrected z-score was -0.127.

AAAUGAUCUGGUUUCCUUC against OLFML1 came in with a seed-corrected z-score of -0.829. As to UCAAUUCUGAGCUUCGGUC against SPATA13, the seed-corrected z-score is 0.999.

Take UCUCUUUGUGGUGUACUUG against FGF13: the seed-corrected z-score was -12.9. Under UUUAGUAACAGCCCAGUUC against CCDC36 stands -0.277; under AGUCUGAAUACCAUCCUUC against GATA1, -0.386; under UCUCGAAUGAGAAUGCUCC against CSTF3, -0.0852. Under UUGCUUAUGAGCUUGAUGG against MAST1 stands -2.39; under AAAGGUCCCAGAGUACAUG against SLC25A20, 0.174; under UUCUUUAACUUUAUGCUCC against RAI2, 0.273. Next, UCUUUGAACAGGAUAAACC against HNRNPAB: 0.756. Take UAUGCUUUCAAAAGAGUCC against ETS1: the seed-corrected z-score was -1.16. In the case of AUCGUAACAAGAAAGUUCC against RNF17, the seed-corrected z-score is 1.39. UUCCGAAAUGAAAAGGAUC against GMPR2 yielded a seed-corrected z-score of 0.18. Under UUUGCCUCUUUCCUCAACC against ZBTB16 stands -2.32; under UGCCGAACCACUUCCAGAG against TNRC18P2, -1.02. The sequence UUUGCAUCGUGGUAUUUCC against CTCFL gave a seed-corrected z-score of 0.259. Next, AUAGGUCUGACUCAGCUGC against CCDC155: -2.23; AUAUUUAUUGGGCAGUGGA against PYDC1: -0.518. Next, UCUAUGGGCAGUGGCAUCU against GOLGA2P10: -1.07; UUUGAGUCCACCACGAAGC against MYH3: -0.0465; UUGUCUAGAAGAAUUGUCG against TTC3: -0.75. The sequence UGGAGGUUAUGAUCAUUCC against OR51B6 registered a seed-corrected z-score of -2.91. As to UAGGUGAAGAUCUUGUUUC against COMMD10, the seed-corrected z-score is -0.785.

As for AUACAUGCAGCUGUGGUUG against GABRB1, the seed-corrected z-score is -1.3.
